# PubChem BioAssay (EPA / NIEHS)
# Inconclusive results are not listed. The source made the active and inactive calls. The calls were made as follows, unless noted: active = hit-call score of the fitted dose curve at least 0.9, where 1 is the maximum; inactive = score below 0.9.
# Key:
# [1] = ATG_PBREM_CIS: Attagene CIS-FACTORIAL HepG2 Assay for human Phenobarbital-responsive Enhancer Module (PBREM) (AID 2282955); details: HepG2 PBREM cis-reporter, Attagene multiplexed transcription; actives raise or lower the signal
# In short: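 HepG2, transient MRTU transfection, 24 h dosing; RNA → oligo(dT) RT → PCR → 6-FAM extension → HpaI → CE. Bidirectional fit vs DMSO.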
# [2] = target: Paired box protein Pax-6 (Homo sapiens) (UniProt P26367); assay: ATG_Pax6_CIS: Attagene CIS-FACTORIAL HepG2 Assay for human Paired Box 6 (PAX6) (AID 2282956); details: HepG2 CIS-FACTORIAL PAX6 reporter transcription, RNA readout; actives raise or lower the signal
# In short: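 Read-out is reporter transcript level, measured by RT-PCR with fluorescent primer extension and capillary electrophoresis after 24 h dosing of transfected HepG2 cells. Activity in either direction fitted relative to DMSO control.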
# [3] = ATG_PXRE_CIS: Attagene CIS-FACTORIAL HepG2 Assay for human Pregnane X Receptor Element (PXRE) (AID 2282957); details: HepG2 Attagene CIS-FACTORIAL PXRE reporter, mRNA; actives raise or lower the signal
# In short: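 Bidirectional activity, baselined to DMSO, derived from reporter mRNA fluorescence (RT-PCR plus capillary electrophoresis) in HepG2 cells bearing cis-promoter reporter units, 24 h exposure.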
# [4] = ATG_PPRE_CIS: Attagene CIS-FACTORIAL HepG2 Assay for human Peroxisome Proliferator-activated Response Element (PPRE) (AID 2282958); details: HepG2 PPRE cis-element reporter, Attagene transcription factor profiling; actives raise or lower the signal
# In short: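 Transcript-level reporter induction in transfected HepG2 cells after 24 h chemical exposure, quantified by fluorescence from RT-PCR products separated by capillary electrophoresis.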
# [5] = ATG_RORE_CIS: Attagene CIS-FACTORIAL HepG2 Assay for human RAR-related Orphan Receptor Element (RORE) (AID 2282959); details: HepG2 Attagene cis-factorial RORE reporter, mRNA; actives raise or lower the signal
# In short: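 Multiplexed reporter assay measuring mRNA induction from a cis promoter element in transiently transfected HepG2 cells after 24 h treatment. Detection via RT-PCR and capillary electrophoresis fluorescence; DMSO serves as baseline.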
# [6] = ATG_Sox_CIS: Attagene CIS-FACTORIAL HepG2 Assay for human SRY-box transcription factor (SOX) (AID 2282960); details: HepG2 Attagene cis-factorial SOX reporter, mRNA; actives raise or lower the signal
# In short: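 Cells were transfected with reporter constructs under cis-regulatory promoters, then exposed to chemicals for 24 h. Reporter transcripts were quantified by fluorescence after RT-PCR and capillary electrophoresis; activity was fitted in both directions against DMSO.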
# [7] = target: Transcription factor Sp1 (Homo sapiens) (UniProt P08047); assay: ATG_Sp1_CIS: Attagene CIS-FACTORIAL HepG2 Assay for human Specificity Protein 1 (Sp1) (AID 2282961); details: HepG2 Sp1 cis-reporter transcription, actives raise or lower the signal
# In short: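 Measures mRNA induction of an Sp1-linked reporter in HepG2 cells 24 h post-dosing. Multiplexed reporters read by RT-PCR and capillary electrophoresis; DMSO serves as negative control and baseline.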
# [8] = target: Signal transducer and activator of transcription 3 (Homo sapiens) (UniProt P40763); assay: ATG_STAT3_CIS: Attagene CIS-FACTORIAL HepG2 Assay for human Signal Transducer and Activator of Transcription 3 (STAT3) (AID 2282963); details: HepG2, Attagene cis-factorial STAT3 reporter transcription; actives raise or lower the signal
# In short: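 Readout: fluorescent reporter mRNA fragments resolved by capillary electrophoresis. Setup: HepG2 transfected with MRTUs reporting endogenous transcription-factor activity, dosed 24 h. Gain or loss of signal fitted bidirectionally against DMSO control.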
# [9] = ATG_TA_CIS: Attagene CIS-FACTORIAL HepG2 Assay for human TA Basal Promoter (AID 2282964); details: HepG2 Attagene CIS-factorial TA basal promoter reporter; actives raise or lower the signal
# In short: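 Multiplexed mRNA reporter assay, HepG2, 24 h. Reporter cDNA amplified, 6-FAM primer-extended, HpaI-cut, CE-sized; DMSO = negative control and baseline.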
# [10] = ATG_TCF_b_cat_CIS: Attagene CIS-FACTORIAL HepG2 Assay for human T-Cell-Factor with beta-catenin (TCF/b-cat) (AID 2282965); details: HepG2 TCF/beta-catenin cis-reporter transcription, actives raise or lower the signal
# In short: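 Cells of the HepG2 line carry transiently transfected reporter units whose promoters respond to endogenous factors. Twenty-four hours post-dosing, reporter mRNA induction is measured by fluorescent RT-PCR and capillary electrophoresis, with DMSO as baseline.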
# [11] = ATG_TAL_CIS: Attagene CIS-FACTORIAL HepG2 Assay for human TAL Basal Promoter (AID 2282966); details: HepG2 Attagene cis-factorial TAL promoter reporter; actives raise or lower the signal;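 also: background control endpoint measuring basal TAL promoter reporter mRNA not a specific factor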
# In short: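 Human hepatoma HepG2 cells, transfected with promoter-regulated reporter units, were treated 24 h. Reporter transcript levels, measured through RT-PCR and capillary electrophoresis, were fitted for gain or loss relative to DMSO.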
# [12] = ATG_TGFb_CIS: Attagene CIS-FACTORIAL HepG2 Assay for human Transforming Growth Factor (TGF) (AID 2282967); details: HepG2 Attagene CIS TGFb reporter, mRNA transcription; actives raise or lower the signal
# In short: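 Transcript-level reporter readout: HepG2 transfectants, 24 h exposure, RNA to cDNA, reporter-specific PCR, fluorescent primer extension, capillary sizing against ROX standards. Gain- or loss-of-signal relative to DMSO.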
# [13] = target: Estrogen receptor (Homo sapiens) (UniProt P03372); assay: ATG_ERa_TRANS: Attagene TRANS-FACTORIAL HepG2 Assay for human Estrogen Receptor alpha (ERa) (AID 2282970; active = hit-call score of the fitted dose curve at least 0.9, where 1 is the maximum); details: HepG2 Attagene TRANS ERa GAL4 reporter, mRNA
# In short: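 Signal derives from fluorescence of labelled reporter PCR fragments separated by capillary electrophoresis. HepG2 cells transiently carrying multiple GAL4-UAS reporter units were treated 24 hours, and induction above DMSO baseline was fitted as activity.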
# [14] = target: Steroid hormone receptor ERR1 (Homo sapiens) (UniProt P11474); assay: ATG_ERRa_TRANS: Attagene TRANS-FACTORIAL HepG2 Assay for human Estrogen-Related Receptor alpha (ERRa) (AID 2282971; active = hit-call score of the fitted dose curve at least 0.9, where 1 is the maximum); details: HepG2 Attagene TRANS reporter, ERRa transactivation
# In short: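 Signal gain relative to DMSO for an ERRa-Gal4 chimeric receptor, read as reporter mRNA by RT-PCR/capillary electrophoresis. Human HepG2 liver cells, transient multiplex reporter transfection, 24 h chemical exposure.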
# [15] = target: X-box-binding protein 1 (Homo sapiens) (UniProt P17861); assay: ATG_Xbp1_CIS: Attagene CIS-FACTORIAL HepG2 Assay for human X-box Binding Protein 1 (XBP1) (AID 2282972); details: HepG2 XBP1 cis-element reporter, Attagene multiplex; actives raise or lower the signal
# In short: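 Reporter transcripts were quantified by RT-PCR with fluorescent primer extension and capillary electrophoresis after 24 h chemical exposure. Cells: transiently transfected HepG2 carrying cis-regulated reporter constructs; data fitted bidirectionally relative to DMSO.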
# [16] = ATG_GAL4_TRANS: Attagene TRANS-FACTORIAL HepG2 Assay for GAL4 (Internal Marker) (AID 2282976; active = hit-call score of the fitted dose curve at least 0.9, where 1 is the maximum); details: HepG2 Attagene TRANS GAL4 internal marker reporter
# In short: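 Liver HepG2 line bearing multiplexed GAL4-UAS reporter constructs; 24 h chemical treatment. Transcripts were quantified as fluorescent fragments on capillary electrophoresis after RT-PCR and HpaI cut, with activity fitted upward from DMSO.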
# [17] = ATG_SREBP_CIS: Attagene CIS-FACTORIAL HepG2 Assay for human Sterol Regulatory Element Binding (SREBP) (AID 2282962); details: HepG2 Attagene cis-factorial SREBP reporter, mRNA; actives raise or lower the signal
# In short: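 Endogenous SREBP activity read as cis-element-driven reporter transcript in transiently transfected HepG2, 24 h post-dosing; quantified via RT-PCR plus capillary electrophoresis of fluorescent fragments. Gain or loss of signal fitted relative to DMSO baseline.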
# [18] = ATG_VDRE_CIS: Attagene CIS-FACTORIAL HepG2 Assay for human Vitamin D Receptor Element (VDRE) (AID 2282968); details: HepG2 VDRE cis-reporter transcription, actives raise or lower the signal
# In short: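 Transient MRTU transfection of HepG2, 24 h compound exposure. Readout: reporter transcripts via RT-PCR and capillary electrophoresis, fluorescence. Bidirectional fit vs DMSO.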
# [19] = ATG_M_19_TRANS: Attagene TRANS-FACTORIAL HepG2 Assay for M19 Transcription Factor (Internal Marker) (AID 2282974; active = hit-call score of the fitted dose curve at least 0.9, where 1 is the maximum); details: HepG2 Attagene TRANS-FACTORIAL M19 internal marker reporter
# In short: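 After transfection of HepG2 with GAL4-UAS-driven reporter constructs, cells are dosed for 24 h. Total RNA is reverse-transcribed, reporter sequences PCR-amplified and labelled, then HpaI-digested and sized by capillary electrophoresis.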
# [20] = target: Nuclear receptor subfamily 1 group I member 3 (Homo sapiens) (UniProt Q14994); assay: ATG_CAR_TRANS: Attagene TRANS-FACTORIAL HepG2 Assay for human Constitutive Androstane Receptor (CAR) (AID 2282969; active = hit-call score of the fitted dose curve at least 0.9, where 1 is the maximum;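 also: activators raise reporter mRNA above DMSO so AC50 marks induction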); details: HepG2 Attagene TRANS-FACTORIAL CAR reporter
# In short: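 Transiently transfected HepG2, multiplex TRANS reporters (CAR-Gal4 chimera driving GAL4-UAS reporter). 24 h dosing. Readout: reporter transcript by RT-PCR + capillary electrophoresis, fluorescence intensity; positive direction vs DMSO.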
# Transcription factor Sp1 (Homo sapiens), sequence (P08047 whole entry, looked up): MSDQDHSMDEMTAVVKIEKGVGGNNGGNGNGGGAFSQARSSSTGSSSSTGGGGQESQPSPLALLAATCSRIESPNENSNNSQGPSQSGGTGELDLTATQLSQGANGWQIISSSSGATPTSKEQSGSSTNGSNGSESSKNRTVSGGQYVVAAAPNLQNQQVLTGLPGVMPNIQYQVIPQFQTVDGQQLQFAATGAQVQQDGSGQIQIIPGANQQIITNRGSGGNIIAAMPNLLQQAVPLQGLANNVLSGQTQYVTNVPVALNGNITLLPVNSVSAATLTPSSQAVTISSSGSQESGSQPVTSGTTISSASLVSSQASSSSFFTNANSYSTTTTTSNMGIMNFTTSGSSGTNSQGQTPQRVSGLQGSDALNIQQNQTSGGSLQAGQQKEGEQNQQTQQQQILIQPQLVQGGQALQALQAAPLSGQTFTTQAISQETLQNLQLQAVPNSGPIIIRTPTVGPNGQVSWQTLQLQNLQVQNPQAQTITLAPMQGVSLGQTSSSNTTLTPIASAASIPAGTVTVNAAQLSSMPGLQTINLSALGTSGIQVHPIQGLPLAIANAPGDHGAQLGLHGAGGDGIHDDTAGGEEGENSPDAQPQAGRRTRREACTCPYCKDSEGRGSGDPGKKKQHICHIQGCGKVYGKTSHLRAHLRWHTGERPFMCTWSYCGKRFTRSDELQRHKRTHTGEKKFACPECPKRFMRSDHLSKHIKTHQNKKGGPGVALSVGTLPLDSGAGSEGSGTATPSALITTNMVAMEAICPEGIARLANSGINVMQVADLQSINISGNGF
# X-box-binding protein 1 (Homo sapiens), sequence (P17861 whole entry, looked up): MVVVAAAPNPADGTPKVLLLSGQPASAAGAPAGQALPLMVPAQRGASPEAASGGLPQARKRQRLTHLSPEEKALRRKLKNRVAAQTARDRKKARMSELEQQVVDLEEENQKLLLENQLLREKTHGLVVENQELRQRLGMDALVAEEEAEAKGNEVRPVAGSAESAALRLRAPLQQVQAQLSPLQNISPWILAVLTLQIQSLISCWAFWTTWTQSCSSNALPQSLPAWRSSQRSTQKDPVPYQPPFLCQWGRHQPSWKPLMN
# Signal transducer and activator of transcription 3 (Homo sapiens), sequence (P40763 whole entry, looked up, the tested form may be a part): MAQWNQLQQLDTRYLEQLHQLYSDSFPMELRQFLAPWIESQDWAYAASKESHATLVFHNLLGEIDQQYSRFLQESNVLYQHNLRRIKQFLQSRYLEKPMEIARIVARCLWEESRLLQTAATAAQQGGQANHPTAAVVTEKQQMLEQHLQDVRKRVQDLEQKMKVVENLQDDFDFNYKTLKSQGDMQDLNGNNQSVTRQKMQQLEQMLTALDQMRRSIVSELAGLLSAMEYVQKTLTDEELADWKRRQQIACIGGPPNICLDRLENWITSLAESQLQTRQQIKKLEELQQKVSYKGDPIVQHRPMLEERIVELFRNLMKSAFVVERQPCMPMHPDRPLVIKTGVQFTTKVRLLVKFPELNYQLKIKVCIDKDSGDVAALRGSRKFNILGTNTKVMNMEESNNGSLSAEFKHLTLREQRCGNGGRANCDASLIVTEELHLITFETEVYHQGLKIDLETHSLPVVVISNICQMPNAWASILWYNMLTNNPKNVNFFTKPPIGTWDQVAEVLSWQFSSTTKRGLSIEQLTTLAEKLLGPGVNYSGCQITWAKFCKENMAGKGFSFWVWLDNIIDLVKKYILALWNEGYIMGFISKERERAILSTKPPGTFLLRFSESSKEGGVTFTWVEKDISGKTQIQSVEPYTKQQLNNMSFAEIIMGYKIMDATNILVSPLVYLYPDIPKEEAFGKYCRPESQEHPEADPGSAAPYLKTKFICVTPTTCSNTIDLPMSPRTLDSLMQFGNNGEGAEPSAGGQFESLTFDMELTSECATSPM
# Paired box protein Pax-6 (Homo sapiens), sequence (P26367 whole entry, looked up): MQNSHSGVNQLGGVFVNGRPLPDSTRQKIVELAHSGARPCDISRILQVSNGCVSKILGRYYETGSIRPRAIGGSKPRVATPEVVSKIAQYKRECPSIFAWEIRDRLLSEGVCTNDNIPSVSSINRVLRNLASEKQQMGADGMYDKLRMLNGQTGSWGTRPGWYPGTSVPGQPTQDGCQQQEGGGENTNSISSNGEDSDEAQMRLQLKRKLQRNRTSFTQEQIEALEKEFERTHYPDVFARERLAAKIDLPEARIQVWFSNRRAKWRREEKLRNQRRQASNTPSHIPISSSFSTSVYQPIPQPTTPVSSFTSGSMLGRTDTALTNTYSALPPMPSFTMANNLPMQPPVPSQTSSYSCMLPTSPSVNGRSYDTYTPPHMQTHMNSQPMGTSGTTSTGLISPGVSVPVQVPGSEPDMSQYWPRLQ
# Nuclear receptor subfamily 1 group I member 3 (Homo sapiens), sequence (Q14994 whole entry, looked up, the tested form may be a part): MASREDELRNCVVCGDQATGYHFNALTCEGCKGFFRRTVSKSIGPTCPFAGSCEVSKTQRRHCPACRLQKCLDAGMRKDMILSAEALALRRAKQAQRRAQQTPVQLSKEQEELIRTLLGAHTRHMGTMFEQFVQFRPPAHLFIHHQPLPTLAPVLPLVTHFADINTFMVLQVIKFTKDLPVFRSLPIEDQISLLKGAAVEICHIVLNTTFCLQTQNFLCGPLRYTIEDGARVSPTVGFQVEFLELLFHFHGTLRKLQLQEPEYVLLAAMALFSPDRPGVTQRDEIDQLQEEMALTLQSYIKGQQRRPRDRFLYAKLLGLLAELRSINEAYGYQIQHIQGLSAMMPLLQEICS
# Estrogen receptor (Homo sapiens), sequence (P03372 whole entry, looked up, the tested form may be a part): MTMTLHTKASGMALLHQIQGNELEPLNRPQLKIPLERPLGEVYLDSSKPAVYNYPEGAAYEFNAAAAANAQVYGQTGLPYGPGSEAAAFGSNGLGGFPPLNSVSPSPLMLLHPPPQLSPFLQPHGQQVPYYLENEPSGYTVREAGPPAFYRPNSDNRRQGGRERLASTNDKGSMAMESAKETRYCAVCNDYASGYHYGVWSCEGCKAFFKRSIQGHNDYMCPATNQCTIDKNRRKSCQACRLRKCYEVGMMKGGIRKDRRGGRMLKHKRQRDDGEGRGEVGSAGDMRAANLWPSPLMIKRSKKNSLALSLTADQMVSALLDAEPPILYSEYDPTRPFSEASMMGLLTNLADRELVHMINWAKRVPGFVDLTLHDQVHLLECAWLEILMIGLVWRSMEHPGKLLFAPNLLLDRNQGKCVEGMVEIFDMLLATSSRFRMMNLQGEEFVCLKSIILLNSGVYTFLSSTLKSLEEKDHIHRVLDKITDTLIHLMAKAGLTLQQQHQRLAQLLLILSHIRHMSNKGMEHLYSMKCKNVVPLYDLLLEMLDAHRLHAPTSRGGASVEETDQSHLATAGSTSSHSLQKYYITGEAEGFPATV
# Steroid hormone receptor ERR1 (Homo sapiens), sequence (P11474 whole entry, looked up, the tested form may be a part): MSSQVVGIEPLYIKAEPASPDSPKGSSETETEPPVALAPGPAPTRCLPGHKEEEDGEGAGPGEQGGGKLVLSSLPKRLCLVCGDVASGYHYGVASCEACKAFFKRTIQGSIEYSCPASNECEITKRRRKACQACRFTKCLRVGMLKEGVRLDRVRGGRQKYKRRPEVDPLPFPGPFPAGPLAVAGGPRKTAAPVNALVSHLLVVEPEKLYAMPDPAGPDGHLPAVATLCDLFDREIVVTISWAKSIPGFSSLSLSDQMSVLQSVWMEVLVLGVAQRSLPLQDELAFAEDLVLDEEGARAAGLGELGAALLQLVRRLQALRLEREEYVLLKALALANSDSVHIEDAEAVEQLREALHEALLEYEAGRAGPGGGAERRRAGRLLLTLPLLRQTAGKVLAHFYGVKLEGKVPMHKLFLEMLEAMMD
smiles,measurement,setting,value
O=C(Cl)c1c(Cl)c(Cl)c(C(=O)Cl)c(Cl)c1Cl,outcome,[1],inactive
same,outcome,[2],inactive
same,AC50,[3],27.9 µM (active)
same,outcome,[4],inactive
same,outcome,[5],inactive
same,outcome,[6],inactive
same,outcome,[7],inactive
same,outcome,[8],inactive
same,outcome,[9],inactive
same,outcome,[10],inactive
same,outcome,[11],inactive
same,AC50,[12],0.74 µM (active)
same,outcome,[13],inactive
same,outcome,[14],inactive
same,outcome,[15],inactive
same,outcome,[16],inactive
CCOC(=O)OC(=O)OCC,outcome,[1],inactive
same,outcome,[2],inactive
same,outcome,[3],inactive
same,outcome,[4],inactive
same,outcome,[6],inactive
same,outcome,[7],inactive
same,outcome,[17],inactive
same,outcome,[8],inactive
same,outcome,[9],inactive
same,outcome,[10],inactive
same,outcome,[11],inactive
same,outcome,[12],inactive
same,outcome,[18],inactive
same,outcome,[15],inactive
same,outcome,[16],inactive
CC(C)C(=O)OCCOc1ccccc1,outcome,[1],inactive
same,outcome,[2],inactive
same,AC50,[3],4.56 µM (active)
same,outcome,[4],inactive
same,outcome,[5],inactive
same,outcome,[6],inactive
same,outcome,[17],inactive
same,outcome,[8],inactive
same,outcome,[9],inactive
same,outcome,[10],inactive
same,outcome,[11],inactive
same,outcome,[12],inactive
same,outcome,[18],inactive
same,outcome,[15],inactive
same,outcome,[19],inactive
CCCCC(CC)COC(=O)/C=C/c1ccc(OC)cc1 (configuration not stated),outcome,[1],inactive
same,outcome,[2],inactive
same,AC50,[3],39.4 µM (active)
same,outcome,[4],inactive
same,outcome,[6],inactive
same,outcome,[7],inactive
same,outcome,[8],inactive
same,outcome,[9],inactive
same,outcome,[11],inactive
same,outcome,[12],inactive
same,outcome,[18],inactive
same,outcome,[20],inactive
same,outcome,[13],inactive
same,outcome,[14],inactive
same,outcome,[15],inactive
C=CC(=O)OCCCCCCCC(C)C,outcome,[1],inactive
same,outcome,[2],inactive
same,AC50,[3],7.99 µM (active)
same,AC50,[4],71.1 µM (active)
same,AC50,[5],100 µM (active)
same,outcome,[6],inactive
same,outcome,[7],inactive
same,outcome,[9],inactive
same,outcome,[10],inactive
same,outcome,[11],inactive
same,AC50,[12],55 µM (active)
same,outcome,[18],inactive
same,outcome,[13],inactive
same,outcome,[15],inactive
same,outcome,[16],inactive
Cc1noc(NS(=O)(=O)c2ccc(N)cc2)c1C,outcome,[1],inactive
same,outcome,[2],inactive
same,outcome,[3],inactive
same,outcome,[4],inactive
same,outcome,[6],inactive
same,outcome,[7],inactive
same,outcome,[17],inactive
same,outcome,[9],inactive
same,outcome,[10],inactive
same,outcome,[11],inactive
same,outcome,[12],inactive
same,outcome,[20],inactive
same,outcome,[13],inactive
same,outcome,[15],inactive
CC(C)(C)N,outcome,[1],inactive
same,outcome,[2],inactive
same,outcome,[3],inactive
same,outcome,[4],inactive
same,outcome,[6],inactive
same,outcome,[7],inactive
same,outcome,[17],inactive
same,outcome,[8],inactive
same,outcome,[9],inactive
same,outcome,[10],inactive
same,outcome,[11],inactive
same,outcome,[12],inactive
same,outcome,[18],inactive
same,outcome,[15],inactive
same,outcome,[19],inactive
same,outcome,[16],inactive
CCCC1CCCC(=O)O1 (configuration not stated),outcome,[1],inactive
same,outcome,[2],inactive
same,outcome,[3],inactive
same,AC50,[4],11 µM (active)
same,outcome,[6],inactive
same,outcome,[7],inactive
same,outcome,[9],inactive
same,outcome,[10],inactive
same,outcome,[11],inactive
same,outcome,[12],inactive
same,outcome,[20],inactive
same,outcome,[13],inactive
same,outcome,[15],inactive
same,outcome,[19],inactive
CCOC(=O)[C@H](O)[C@@H](O)C(=O)OCC,outcome,[1],inactive
same,outcome,[2],inactive
same,AC50,[3],52.4 µM (active)
same,outcome,[4],inactive
same,outcome,[6],inactive
same,outcome,[7],inactive
same,outcome,[8],inactive
same,outcome,[9],inactive
same,outcome,[10],inactive
same,outcome,[11],inactive
same,outcome,[12],inactive
same,outcome,[18],inactive
same,outcome,[20],inactive
same,outcome,[13],inactive
same,outcome,[15],inactive
same,outcome,[19],inactive
same,outcome,[16],inactive
